Screens as filed in PubChem BioAssay.
HIV RNase H inh: blocks HIV-1 RNase H cleavage of RNA/DNA duplex; P04585; AID 565; RT-RNase H RNA/DNA duplex cleavage, fluorescence; inhibition, % at 10 µM; actives 1.9% (n = 65,000); in the data active = inhibition above about 50%
RmlC RmlD mix: RmlC/RmlD inhibition, mixture screen; RmlC/RmlD coupled enzyme inhibition, 384-well mixture HTS; inhibition, % at 5.5 µM; actives 0.39% (n = 110,000); AID 1532; in the data active = inhibition above about 30%, passing the limit was not always enough; inconclusive = no clear call, values can overlap the other calls
Large screens that a line does not name were inactive. The full list was thinned out, with hits kept by preference.

CC(C)N(C(=O)COC(=O)c1cc(Cl)cc(Cl)c1N)C(C)C	none (no result: HIV RNase H inh)
COc1ccc2nc(-c3ccc(N)cc3)[nH]c2c1	none (no result: HIV RNase H inh)
CC(/C=N/n1cnnc1)=C\c1ccco1	none
O=C(COc1ccc(S(=O)(=O)NC2CCCCC2)cc1Cl)N1CCN(c2ccccc2)CC1	none (no result: HIV RNase H inh)
COc1ccc(-c2cn3c(C)c(C(=O)Nc4cccc(C)n4)sc3n2)cc1	HIV RNase H inh 51
CC(C)CC(C(=O)Nc1oc(-c2ccco2)c(-c2ccco2)c1C#N)N1C(=O)c2ccccc2C1=O (configuration not stated)	HIV RNase H inh 62
N#CC1=C2SCN(Cc3ccccc3)CN2C(=O)CC1c1ccccc1F (configuration not stated)	HIV RNase H inh 61
O=C(NCc1ccccn1)c1cn(CCc2ccccc2)nn1	HIV RNase H inh 68
COc1ccccc1-c1c(C)oc2cc(OC(=O)c3ccco3)ccc2c1=O	RmlC RmlD mix 32
Cc1ccc(C)c(S(=O)(=O)N2CCN(CC(=O)NC(=O)NCc3ccccc3)CC2)c1	none
COC(=O)c1ccc[n+](CCc2c[nH]c3ccccc23)c1	none (no result: HIV RNase H inh)
CCC(Sc1ccc(C(=O)O)cc1)C(=O)O (configuration not stated)	HIV RNase H inh 57
Cc1cc(NC(=O)c2cc(-c3ccc4c(c3)OCO4)on2)n(-c2ccccc2)n1	HIV RNase H inh 55, RmlC RmlD mix inconclusive
CCOC(=O)c1c(C)[nH]c(C)c1C(=O)COC(=O)CCOc1ccccc1OC	none
Cc1oc(C(=O)O)cc1CSCc1ccoc1C(=O)O	none
Cc1ccc(N=Cc2c(O)n(-c3cc(Cl)ccc3N3CCOCC3)c(=O)c3ccccc23)cc1C	none (no result: HIV RNase H inh)
c1ccc(C2[C@H]3CN(CC4CCCCC4)[C@H](c4ccccc4)C34CC2(c2cccnc2)C4)cc1 (some centres not stated)	none (no result: HIV RNase H inh)
O=C(c1ccc2nc3ccccc3c(=O)n2c1)N1CCN(Cc2ccc3c(c2)OCO3)CC1	RmlC RmlD mix 31 (no result: HIV RNase H inh)
Fc1ccc2c(c1)C(c1ccncc1)=NNC(c1cccnc1)=N2	none (no result: HIV RNase H inh)
C=CCC(C#Cc1ccc(C)cc1)N(CC)CC (configuration not stated)	none (no result: HIV RNase H inh)
COc1ccc(Br)cc1C1CC(=O)N2CN(Cc3ccccc3)CSC2=C1C#N (configuration not stated)	none
CCCOC(=O)NC(CC)COC(=O)Nc1cccc(C)c1C (configuration not stated)	none
CC(NC(=O)CCC1COc2ccccc2O1)c1ccccc1 (configuration not stated)	none (no result: HIV RNase H inh)
CCOC(=O)CS(=O)(=O)c1nc(-c2ccc(F)cc2)cc(C(F)(F)F)n1	HIV RNase H inh 55
O=C(O)c1ccccc1NCN1C(=O)C2CC=C(Cl)CC2C1=O (configuration not stated)	RmlC RmlD mix 37
Nc1ccc2nn(-c3cccc4ccccc34)nc2c1	none
COc1ccc(-n2nnnc2SCC(=O)N2CCOCC2)cc1	none
O=C(CSc1nnc(COc2ccc3c(c2)CCCC3)o1)Nc1ccc(F)cc1	HIV RNase H inh 59
O=C(NNC(=O)C1CCCCC1)C(=O)NC1CCCCC1	none (no result: HIV RNase H inh)
CC(=O)N=c1sc(S(N)(=O)=O)nn1C	HIV RNase H inh 67
NC(=O)c1ccccc1NC(=O)NC1CCCCC1	none (no result: HIV RNase H inh)
CCn1nnnc1SCC(=O)N1CCCc2ccccc21	none (no result: HIV RNase H inh)
CC1(C)C(=O)C2(CCCC2)C(=O)OC1c1ccco1 (configuration not stated)	none
C=CCN(C)CCCNC(=O)/C=N/O	none (no result: RmlC RmlD mix)
CCOc1ccccc1Oc1c(C)oc2cc(OC(=O)c3ccco3)ccc2c1=O	none (no result: HIV RNase H inh)
Cc1cc(C)n(C(=O)c2ccc(S(=O)(=O)NCC3CCCO3)cc2)n1 (configuration not stated)	none
CC(O)c1cccc(NC2=CC(=O)CC(C)(C)C2)c1 (configuration not stated)	none
CC(C)CC(C(=O)Nc1ccc2c(c1)OCCO2)N1C(=O)c2ccccc2C1=O (configuration not stated)	none
S=C1SCN(Cc2ccccn2)CN1Cc1ccco1	HIV RNase H inh 52
COc1cccc(NC(=O)CSc2nc3c(c(-c4ccco4)c2C#N)CCCC3)c1	HIV RNase H inh 58
NNc1nnc(-c2ccccc2)c(-c2ccccc2)n1	none (no result: HIV RNase H inh)
Cc1cc(C)c(C)c(C(=O)CSc2nnc(C)c(=O)[nH]2)c1C	none (no result: HIV RNase H inh)
O=C(Nc1nc2ccccc2n1Cc1ccccc1)c1ccco1	none
COc1ccc2c3c(cccc13)NN=C2C	HIV RNase H inh 57 (no result: RmlC RmlD mix)
O=c1oc2c(CN3CCOCC3)c(O)c(Cl)cc2c2c1CCC2	RmlC RmlD mix 56
CCCCn1c(=O)c(C(=O)Nc2nc3ccccc3[nH]2)c(O)c2ccccc21	none (no result: RmlC RmlD mix)
CC1Cc2ccccc2N1C(=O)c1cc2c(=O)n3ccccc3nc2n1C (configuration not stated)	none
CCn1c(=O)c(C(=O)Nc2nc3ccccc3[nH]2)c(O)c2ccccc21	HIV RNase H inh 75
CC1(C)CC(=O)C(C(C2=C(O)CC(C)(C)CC2=O)c2cccc(O)c2)C(=O)C1 (configuration not stated)	none
CO/N=C(\C(=O)N[C@@H]1C(=O)N2C(C(=O)O)=C(COC(N)=O)CS[C@H]12)c1ccco1	none
COCCNc1nc(-c2cc(C(=O)Nc3ccccc3)on2)cc(C(C)C)n1	none (no result: HIV RNase H inh)
COc1ccc(-c2csc(NC(CO)c3nc4ccccc4n3CCOCCO)n2)cc1 (configuration not stated)	none (no result: HIV RNase H inh)
CCOc1ccc(C2=Nn3c(nnc3-c3ccccc3OC)SC2)cc1	none
CC1(C)c2[nH]c3ccccc3c2C[C@@H]2C(=O)N(Cc3ccco3)C(=O)N21	none (no result: HIV RNase H inh)
COCCOC(=O)c1c(C)nc(SCC(=O)Nc2ccc(OC)cc2)c(C#N)c1-c1ccco1	none
CCCS(=O)(=O)c1nnnn1-c1cccc(OC)c1	HIV RNase H inh 55
CC1CCc2c(sc(N)c2C(N)=O)C1 (configuration not stated)	HIV RNase H inh 65
CCCCc1cc(=O)oc2c(CN3CCCC3)c(O)ccc12	RmlC RmlD mix inconclusive
COC(=O)c1cc(C#N)c(NCc2ccccc2)nc1C	none (no result: HIV RNase H inh)
CCOc1ccccc1CNn1nnnc1N	none (no result: HIV RNase H inh)
CCOc1cc(-c2cc(-c3ccc(C)cc3)nc(N)c2C#N)ccc1O	RmlC RmlD mix 30 (no result: HIV RNase H inh)
COc1ccc(-c2c(=O)n(OCc3ccccn3)c3ccccc3[n+]2[O-])cc1OC	HIV RNase H inh 56
CCOC(=O)N1CCN(c2c(F)cc3[nH]c(=S)[nH]c3c2Br)CC1	none
COc1ccc(C(c2nnnn2Cc2cccs2)N2CCN(c3ccccc3F)CC2)cc1 (configuration not stated)	none
Cn1c(C(=O)N2CCCc3ccccc32)cc2sccc21	none
CCC1Oc2ccc(C)cc2N(CC(=O)N(Cc2cccnc2)Cc2ccc(C)o2)C1=O (configuration not stated)	HIV RNase H inh 50
Cc1ccc(S(=O)(=O)Nc2ccc3oc(=O)sc3c2)c(C)c1	HIV RNase H inh 60
N#Cc1ccsc1NC(=O)CN1CCCCCC1	none (no result: HIV RNase H inh)
O=C(NCc1ccccn1)c1coc(=O)c(Br)c1	RmlC RmlD mix 34
CSc1nc(-c2ccco2)nn1C(=O)c1ccco1	none
O=C(Nc1ccccc1NC(=O)NC1CCCCC1)NC1CCCCC1	HIV RNase H inh 69
CC1(c2nnc(Cc3ccccc3)o2)CC(c2ccc([N+](=O)[O-])cc2)=NO1 (configuration not stated)	none (no result: HIV RNase H inh)
CCOc1cccc(Nc2cc3n(c(=O)n2)CCc2cc(OC)c(OC)cc2-3)c1	none (no result: HIV RNase H inh)
CCOC(=O)c1sc(NC(=O)CSc2nc3c(cc2C#N)CCC3)c(C#N)c1C	none (no result: RmlC RmlD mix)
O=C(CC(c1ccco1)C1CCCCC1=O)c1ccccc1 (configuration not stated)	none (no result: HIV RNase H inh)
CC(C)C(C(=O)Nc1ccc(N2CCOCC2)cc1)N1C(=O)c2ccccc2C1=O (configuration not stated)	none
Cc1cccn2cc(-c3ccc(NC(=O)Cc4ccccc4)cc3)nc12	none (no result: HIV RNase H inh)
